# Assay outcomes (PubChem)
# Most compounds without a hit are left out; they make up all but 2.3% or so of the library.
# CHRM1 agonist = human M1 muscarinic receptor agonism | P11229 | CHO-K1 hM1, Fluo-8 calcium fluorescence, agonist mode; 0% DMSO, 100% acetylcholine EC100 | activation, % at 3 µM | 360,000 compounds, 0.33% hits | AID 588814;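 active = activation above the run's mean compound activation plus 3 SD, cut at about 16% in these data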;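 note: peak over basal fluorescence ratio within a 140 s kinetic read after compound addition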
# Target sequence (P11229 whole entry, looked up): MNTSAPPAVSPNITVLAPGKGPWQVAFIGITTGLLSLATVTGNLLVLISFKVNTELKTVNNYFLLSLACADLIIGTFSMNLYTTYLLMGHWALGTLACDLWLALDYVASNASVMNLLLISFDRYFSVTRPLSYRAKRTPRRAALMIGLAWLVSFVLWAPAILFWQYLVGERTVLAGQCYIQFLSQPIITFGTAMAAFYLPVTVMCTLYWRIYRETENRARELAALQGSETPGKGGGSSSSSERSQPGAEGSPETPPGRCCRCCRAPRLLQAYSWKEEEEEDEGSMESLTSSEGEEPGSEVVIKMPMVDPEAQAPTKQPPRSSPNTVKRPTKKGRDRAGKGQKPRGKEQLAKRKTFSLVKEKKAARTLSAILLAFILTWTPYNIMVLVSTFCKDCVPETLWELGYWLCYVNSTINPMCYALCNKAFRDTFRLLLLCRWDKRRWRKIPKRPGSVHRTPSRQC
# M1 antag = blocks human M1 muscarinic receptor; CHO-K1 hM1, Fluo-8 calcium fluorescence, ACh EC80 antagonist; inhibition, % at 3 µM; 360,000 compounds, 1.3% hits; AID 588852;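 active = percent inhibition above its own plate's cutoff, namely the mean of that plate's compound wells plus 3 SD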;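 note: peak over basal fluorescence ratio during 140 s after agonist addition; 0% = ACh EC80 plus DMSO and 100% = DMSO alone without agonist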
# CHO-K1 Ca antag = counter-screen for M1 antagonists: effect in parental CHO-K1 cells; ATP-induced calcium, Fluo-8 fluorescence; inhibition, % at 3 µM; 360,000 compounds, 0.6% hits; AID 602250;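 active = inhibition above a per-plate cutoff, the plate's mean sample inhibition plus 3 SD, cut at about 24% in these data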;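 note: 0% = DMSO plus EC80 ATP and 100% = DMSO alone without ATP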
# CHRM1 PAM = positive allosteric modulators of human M1 muscarinic receptor. 360,000 compounds, 0.088% hits. P11229. activation, % at 3 µM. CHO-K1 hM1, Fluo-8 calcium fluorescence, ACh EC20; 0% = ACh EC20, 100% = maximal ACh. AID 588819; in the data active = activation above about 19%, passing the limit was not always enough
# M1 ag parental = M1 agonist counterscreen hit in parental CHO-K1 cells; Fluo-8 calcium fluorescence; scaled to maximal ATP response, vehicle zero; activation, % at 3 µM; 360,000 compounds, 0.48% hits; AID 602248; in the data active = activation above about 15%;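 note: untransfected CHO-K1 host cells lacking M1 receptor as counterscreen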
# CHO-K1 Ca PAM = counter-screen for M1 PAMs: effect in parental CHO-K1 cells. ATP EC20, Fluo-8 calcium fluorescence; 0% at ATP EC20, 100% at ATP max. activation, % at 3 µM. 360,000 compounds, 0.02% hits;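 active = activation above the run cutoff, the mean activation of all test compounds plus 3 SD, cut at about 40% in these data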;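 note: peak over basal fluorescence ratio in a 140 s read after ATP addition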
# Starred values were filed as active, the others as inactive.
SMILES,CHRM1 agonist,M1 antag,CHO-K1 Ca antag,CHRM1 PAM,M1 ag parental,CHO-K1 Ca PAM
Cc1n[nH]c(C)c1N1C(=O)c2cccc3c(N4CCCCCC4)ccc(c23)C1=O,93.0*,62.9*,55.4*,-20.2,83.5*,-2.8
CCN(C(=O)c1ccc(C(C)(C)C)cc1)c1nnc(Cn2nnc3ccccc32)s1,0.5,36.9*,31.3*,-19.1,8.1,-7.2
COc1cc(C2CC(=O)C3=C(C2)Nc2ncnn2C3c2cccs2)cc(OC)c1OC (centres undefined),1.3,-14.5,-9.7,21.4,0.4,13.9
Cc1ccc(NC(=S)NCCSc2ccc(Cl)cc2)cc1,-6.2,55.9*,9.3,-26.5,3.3,-11.0
OCCC1CN(Cc2cccn2-c2cccnc2)CCN1C1CCCCC1 (centres undefined),-5.9,-5.2,-1.9,4.4,0.1,8.0
Cc1cc(NC2CCCCC2)nc(NCc2ccccc2)n1,-4.3,35.4*,22.4,-20.4,15.1*,8.4
CC(C)CC[n+]1ccccc1/C=C/c1ccc(N(C)C)cc1,8.8,28.6*,12.1,-13.3,6.2,-4.8
O=C1C(Cl)=C(N2CCN(Cc3ccccc3)CC2)C(=O)N1Cc1ccccc1,-6.7,56.9*,7.5,-24.5,1.3,11.0
CCOC(=O)C1=CCN(S(=O)(=O)c2cccc(Cl)c2)C1c1cccc(C)c1 (centres undefined),-8.3,6.5,14.2,-3.4,0.9,14.1
c1ccc(Cc2noc(CN3CCCN(C4Cc5ccccc5C4)CC3)n2)cc1,-5.7,99.8*,-4.4,-24.5,3.7,8.9
CCCCCn1c(=O)[nH]c2cc(C(=O)N3CCN(C(=O)OCC)CC3)ccc2c1=O,-11.7,49.4*,-8.4,-32.4,-0.5,-23.7
CN(C(=O)c1cc(COc2ccc(F)cc2Cl)on1)C1CCOC1 (centres undefined),-0.1,-10.4,2.0,5.8,2.8,13.8
CCN(CC)CCSC(=O)C(c1ccccc1)c1ccccc1,-8.7,100.6*,-5.2,-26.4,0.8,20.6
COc1ccc2[nH]cc(CCNS(=O)(=O)c3ccc(C)cc3)c2c1,14.1,-6.0,2.4,4.6,26.1*,13.5
Cc1ccc(CC(CC(=O)O)C(=O)NCC23CC4CC(CC(C4)C2)C3)cc1 (centres undefined),-2.1,3.2,4.1,-5.4,-0.2,-6.3
Cc1ccc(NC(=O)CCc2nnc3ccc(N4CCC5(CC4)OCCO5)nn23)cc1F,-3.5,-11.8,-12.1,7.7,1.2,9.1
CCCS(=O)(=O)c1nc(S(=O)(=O)c2ccc(C)cc2)c(NCCCN2CCCC2=O)s1,-7.9,-9.7,-13.3,0.2,0.4,2.6
Cc1cccc(NC(=S)N2CCN(Cc3ccccc3)CC2)c1C,23.4*,2.7,8.9,-0.9,14.1,14.5
Cc1noc(C)c1COc1ccc(C(=O)OCC(N)=O)cc1,-3.6,5.7,27.2*,-7.2,-0.2,-15.6
O=[N+]([O-])c1cccnc1N1CCC(c2cc(-c3cccc(C(F)(F)F)c3)n[nH]2)CC1,-7.0,22.3*,5.8,-14.4,0.3,-4.0
CC1CC(C)CN(c2ccc(-n3cnnn3)cc2[N+](=O)[O-])C1 (centres undefined),-5.3,-11.2,-10.4,4.4,0.1,18.7
COCCN(C(=O)COC(=O)c1ccccc1NCc1ccco1)c1c(N)n(Cc2ccccc2)c(=O)[nH]c1=O,-2.4,-10.7,-7.5,8.1,0.1,7.5
Cc1cc(C(=O)NCCc2ccccc2)c2cc(F)ccc2n1,-4.5,-10.1,-9.6,5.3,0.8,7.9
CCOC(=O)c1c(-c2ccccc2)csc1NC(=O)/C(C#N)=C/c1ccc(OC)c(OC)c1,-4.0,-9.0,-4.8,5.9,0.2,20.3
COC(=O)c1ccc(/C=C/c2c(-c3ccsc3)sc3ccccc23)cc1,-7.2,39.6*,-10.9,-13.8,0.0,-10.6
OC(CCN1CCOCC1)(c1ccc(Cl)cc1)C1CCCCC1 (centres undefined),-7.5,82.1*,-0.2,-26.1,0.1,7.0
N#Cc1ccc(C(=O)Nc2cccc(NC(=O)c3ccco3)c2)c(F)c1,-2.9,15.6,-9.9,-7.8,7.3,3.1
O=C1NC(c2ccc(F)cc2)Oc2ccccc21 (centres undefined),-1.8,-1.2,-7.2,1.4,1.2,-5.1
